{"source": "PubChem BioAssay AID743279", "about": "(National Center for Advancing Translational Sciences (NCATS), 2014)", "note": "Screen size: about 360,000 compounds; about 17,000 (4.7%) were called active. Another 5% or so got no clear call; they are omitted. Many of the other results were omitted from the sample, so actives are more common in it than they were. Values without a mark were called inactive. Rule as the data show it: active = activity change below about -50%; inconclusive = mostly about -30% to -49%; inactive = weaker than that. % is scaled to controls: 0 for no effect and ±100 for the full control effect.", "data": [{"assay": "qHTS for Inhibitors of Inflammasome Signaling: IL-1-beta AlphaLISA Primary Screen", "conditions": "THP-1 LPS/ATP IL-1B secretion, 16 h; at 57.5 µM, active compounds read low", "method_in_brief": "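Secreted IL-1B measured by AlphaLISA bead assay after 16 h compound exposure of THP-1 cells; compounds (final up to 57.5 uM) added 1 h before LPS (250 ng/mL) and ATP (1.25 mM) stimulation; lower signal means less secretion.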", "values": [{"smiles": "CNN/C(N=Cc1ccc([N+](=O)[O-])s1)=N\\S(=O)(=O)c1cc(C)c(Cl)cc1SCc1ccccc1", "activity change": "-7.5%"}, {"smiles": "Cc1ccc2nc(SCC(=O)NC3CCCC3)[nH]c2c1", "activity change": "-11.8%"}, {"smiles": "Cc1ccc(Nc2nc(CSc3nnc(-c4ccncc4)n3-c3ccccc3C)cs2)cc1", "activity change": "-74.1% (active)"}, {"smiles": "Cc1ccc(F)c(S(=O)(=O)NC(=O)C2(C)CCN2C(=O)c2ccco2)c1", "note": "(stereo not given)", "activity change": "24%"}, {"smiles": "CCN(Cc1ccncc1)C(=S)Nc1ccccc1C", "activity change": "9.34%"}, {"smiles": "O=[N+]([O-])c1ccccc1Nc1ccc(O)cc1", "activity change": "-11.5%"}, {"smiles": "COc1ccc(Br)cc1CN(C)C(=O)C1CC(=O)N(C2CCCC2)C1", "note": "(stereo not given)", "activity change": "-16.8%"}, {"smiles": "O=C(C[C@H]1CC[C@H]2[C@@H](COC[C@H](O)CN2C(=O)c2ccccn2)O1)N1CCN(c2ccccc2)CC1", "activity change": "18.8%"}, {"smiles": "Cc1cc(C)c(S(=O)(=O)NCC(c2ccc3c(c2)OCO3)N2CCOCC2)c(C)c1", "note": "(stereo not given)", "activity change": "0%"}, {"smiles": "COc1ccc(Cl)cc1NC(=O)CN(C)C(=O)c1cn(-c2ccccc2)nc1-c1cccs1", "activity change": "-15.3%"}, {"smiles": "Cc1cccc(N(C(=O)Cc2cccs2)C(C(=O)NC2CCCC2)c2ccsc2)c1", "note": "(stereo not given)", "activity change": "0%"}, {"smiles": "O=C1NC[C@@H](c2ccccc2)OC(=O)[C@H](Cc2ccc(F)cc2)CC/C=C/C[C@H]1CC(=O)N(CCO)Cc1ccccc1", "activity change": "-57.4% (active)"}, {"smiles": "OC(c1cc(Cl)cc(Cl)c1)c1ncc(-c2ccccc2C(F)(F)F)[nH]1", "note": "(stereo not given)", "activity change": "-7.73%"}, {"smiles": "CC(C(=O)Nc1ccc(O)c(C(=O)O)c1)N1C(=O)/C(=C/c2cccs2)SC1=S", "note": "(stereo not given)", "activity change": "3.56%"}, {"smiles": "CC(=O)NCC(=O)N1CCCC(C(=O)c2ccc3c4c(cccc24)CC3)C1", "note": "(stereo not given)", "activity change": "-13.3%"}, {"smiles": "CC(C)Oc1cc(F)ccc1-c1cc(C(=O)Nc2ccc(F)cc2)[nH]n1", "activity change": "-25.4%"}, {"smiles": "Cn1c(=O)[nH]c2c(c(C(=O)O)nn2C)c1=O", "activity change": "-10.6%"}, {"smiles": "CCCCCc1ccc(-c2cn(Cc3ccc4ccccc4c3)nn2)cc1", "activity change": "-1.04%"}, {"smiles": "CC(Nc1ccc([N+](=O)[O-])cc1[N+](=O)[O-])c1ccccc1", "note": "(stereo not given)", "activity change": "5.52%"}, {"smiles": "CC1(C(=O)NCc2ccc3c(c2)OCO3)CCN1C(=O)Cc1cccs1", "note": "(stereo not given)", "activity change": "-5.2%"}, {"smiles": "Nc1[nH]c(C(=O)c2ccccc2)c(-c2ccc(Br)cc2)c1C(=O)NC1CC1", "activity change": "12%"}, {"smiles": "CC(C)C(=O)Nc1ccc(C(=O)NNC(=O)c2cccs2)cc1", "activity change": "7.36%"}, {"smiles": "COc1ccc(CN2C(=O)C(CC(=O)NCc3cccc4ccccc34)CC(C(=O)N3CCOCC3)=C2C)cc1", "note": "(stereo not given)", "activity change": "-5.05%"}, {"smiles": "Cn1c(CCN2CCN(c3ccccn3)CC2)nc2cc(NS(=O)(=O)c3ccc(F)cc3)ccc21", "activity change": "-12.9%"}, {"smiles": "CN1CCN(c2ccc(NC(=O)c3cc(Cl)c4c(c3)OCCO4)cc2)CC1", "activity change": "-19%"}, {"smiles": "CCc1ccccc1NC(=O)CN1CCN(C(=O)c2cc(C3CC3)nn2-c2ccccc2)CC1", "activity change": "-18.2%"}, {"smiles": "Cc1ccc(S(=O)(=O)N2CCN(C(=O)Cc3sc(C)nc3-c3ccc(F)cc3)CC2)c(C)c1", "activity change": "-50.5% (active)"}, {"smiles": "Cc1cc(NCc2cccnc2)no1", "activity change": "3.61%"}, {"smiles": "O=C(/C=C/[C@H]1O[C@@H](n2ccc(=O)[nH]c2=O)[C@H](O)[C@@H]1O)NCc1ccccn1", "activity change": "21.7%"}, {"smiles": "CCOC(=O)c1c(-c2ccccc2)oc2cc(Br)c(O)c(C=O)c12", "activity change": "-98% (active)"}, {"smiles": "CC(OC(=O)c1ccc(NC(=O)CC#N)cc1)C(=O)Nc1ccc(S(=O)(=O)N2CCCC2)cc1", "note": "(stereo not given)", "activity change": "-25.9%"}, {"smiles": "c1ccc(Cn2nnc3c(NCC4CC4)ncnc32)cc1", "activity change": "-6.22%"}, {"smiles": "COc1ccc(CC(N)c2csc(NC(=O)NC(c3ccccc3)c3ccccc3)n2)cc1", "note": "(stereo not given)", "activity change": "-61.5% (active)"}, {"smiles": "COc1cccc(-n2cc3c(c2-c2ccccc2)c(=O)n(C)c(=O)n3C)c1", "activity change": "18.5%"}, {"smiles": "O=c1oc2ccccc2cc1-c1csc(Nc2ccc(O)cc2)n1", "activity change": "-97.2% (active)"}, {"smiles": "COc1cc(C=NC2CCCCC2)ccc1O", "activity change": "9.61%"}, {"smiles": "CCC(=O)Nc1ccc2c(c1)nc(CCN1CCN(c3ccccn3)CC1)n2C", "activity change": "-3.98%"}, {"smiles": "CC(C)CC[n+]1ccn(C2=C([O-])c3ccccc3C(=O)/C2=N\\S(=O)(=O)c2ccccc2)c1", "activity change": "-50.7% (active)"}, {"smiles": "O=C(c1ccc(N2CCCC2=O)cc1)N1CCN(c2ccc(C(F)(F)F)cc2[N+](=O)[O-])CC1", "activity change": "-8.61%"}, {"smiles": "CC1(C(=O)NS(=O)(=O)c2cccc(F)c2)CCN1C(=O)c1cccc2ccccc12", "note": "(stereo not given)", "activity change": "21.3%"}, {"smiles": "NC(CSC1(c2ccccc2)c2ccccc2-c2ccccc21)C(=O)O", "note": "(stereo not given)", "activity change": "24.5%"}, {"smiles": "Cn1cnc(S(=O)(=O)N2C[C@@H](O)COC[C@@H]3O[C@H](CC(=O)NC4CCC4)CC[C@H]32)c1", "activity change": "3.76%"}, {"smiles": "Cc1cccc(CC(=O)N2CCN=C2SCc2ccc([N+](=O)[O-])cc2)c1", "activity change": "-73.1% (active)"}, {"smiles": "Cc1ccc(CNC(=O)c2cccnc2Cl)cc1", "activity change": "55.4%"}, {"smiles": "COc1cccc2c1OCC(CN1CCN(C3CCCCC3)C(CCO)C1)=C2", "note": "(stereo not given)", "activity change": "18.2%"}, {"smiles": "CN(C)CCOC1c2ccccc2-c2ccccc21", "activity change": "-24.9%"}, {"smiles": "COc1ccccc1NC(=O)/C=C/C(N)=O", "activity change": "-100% (active)"}, {"smiles": "CCn1ccnc1CN1CCCC(C(=O)c2ccc3c4c(cccc24)CC3)C1", "note": "(stereo not given)", "activity change": "-69.4% (active)"}, {"smiles": "N=c1n(CCc2ccccc2)c2ccccc2n1Cc1ccccc1F", "activity change": "-81.4% (active)"}, {"smiles": "O=C(CN1CCCCCC1)NCCN1C(=O)S/C(=C\\c2ccccc2Cl)C1=O", "activity change": "-15.4%"}, {"smiles": "CCOc1ccc(C(=O)Nc2cccc(-c3ccc4nncn4n3)c2)cc1", "activity change": "0%"}, {"smiles": "O=S(=O)(Nc1ccc2[nH]ncc2c1)c1ccccc1Cl", "activity change": "-6.19%"}, {"smiles": "COc1cc(NC(=O)Nc2ccc(C)cc2)cc([N+](=O)[O-])c1", "activity change": "-21%"}, {"smiles": "Nc1nc2c(Br)ccc(Br)c2cc1C(=O)NCCc1ccccc1", "activity change": "0%"}, {"smiles": "COc1ccc(Cl)cc1C=CC=NNC(=O)c1ccncc1", "activity change": "-5.27%"}, {"smiles": "Cc1nn(-c2ncc(C(F)(F)F)cc2Cl)c(=O)n1-c1ccccc1", "activity change": "24.1%"}, {"smiles": "Cc1cccc(-c2ncc(CN3CCC(CO)(CCCc4ccccc4)CC3)cn2)c1", "activity change": "-19.1%"}, {"smiles": "COc1ccccc1CC1(C)C(=O)Nc2ccc(OC(F)(F)F)cc21", "note": "(stereo not given)", "activity change": "4.75%"}, {"smiles": "Nc1ncnc2c1ncn2[C@@H]1O[C@H](CNC(=O)[C@H](N)Cc2cccnc2)[C@@H](O)[C@H]1O", "activity change": "-4.6%"}, {"smiles": "CCOC(=O)c1cc(-c2sc(NC(=O)c3ccccc3)nc2C)n(-c2ccc(Br)cc2)n1", "activity change": "-4.38%"}]}]}
